Only some compounds are listed: those with a hit (about 3.5% of all), similar ones and a draw of the others.
MITF inh: inhibitors of human MITF. O75030. AlphaScreen MITF homodimerization, bead proximity signal. inhibition, % at 2.6 µM. 650,000 compounds, 0.91% hits; in the data active means inhibition above about 50%;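 further: 0% = vehicle wells with protein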
GPR151 activ: activators of human GPR151; Q8TDV0; AID 1508602; 650,000 compounds, 1% hits; PathHunter beta-arrestin GPR151 cells, luminescence; activation, % at 11.2 µM; in the data active means activation above about 4.9%;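 further: 0% = median of compound wells and 100% = cells with positive control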
TEAD-YAP block: TEAD-YAP interaction inhibition; HEK-TIYL cells, TEAD-Gal4/YAP UAS-luciferase luminescence; inhibition, % at 9.12 µM; 640,000 compounds, 1.4% hits; in the data active means inhibition above about 32%;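 further: 0% = median of test compound wells and 100% = reference inhibitor wells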
FBW7 act: activators of human E3 ligase FBW7; AlphaScreen FBW7–phospho-cyclin E peptide binding, activator screen; normalized activity (activation), % at 26.1 µM; 650,000 compounds, 0.13% hits; AID 1259310; Q969H0; in the data active means normalized activity above about 1.9%;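 further: purified mutant Fbw7 with reduced substrate affinity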
Target sequence (Q969H0 whole entry, looked up): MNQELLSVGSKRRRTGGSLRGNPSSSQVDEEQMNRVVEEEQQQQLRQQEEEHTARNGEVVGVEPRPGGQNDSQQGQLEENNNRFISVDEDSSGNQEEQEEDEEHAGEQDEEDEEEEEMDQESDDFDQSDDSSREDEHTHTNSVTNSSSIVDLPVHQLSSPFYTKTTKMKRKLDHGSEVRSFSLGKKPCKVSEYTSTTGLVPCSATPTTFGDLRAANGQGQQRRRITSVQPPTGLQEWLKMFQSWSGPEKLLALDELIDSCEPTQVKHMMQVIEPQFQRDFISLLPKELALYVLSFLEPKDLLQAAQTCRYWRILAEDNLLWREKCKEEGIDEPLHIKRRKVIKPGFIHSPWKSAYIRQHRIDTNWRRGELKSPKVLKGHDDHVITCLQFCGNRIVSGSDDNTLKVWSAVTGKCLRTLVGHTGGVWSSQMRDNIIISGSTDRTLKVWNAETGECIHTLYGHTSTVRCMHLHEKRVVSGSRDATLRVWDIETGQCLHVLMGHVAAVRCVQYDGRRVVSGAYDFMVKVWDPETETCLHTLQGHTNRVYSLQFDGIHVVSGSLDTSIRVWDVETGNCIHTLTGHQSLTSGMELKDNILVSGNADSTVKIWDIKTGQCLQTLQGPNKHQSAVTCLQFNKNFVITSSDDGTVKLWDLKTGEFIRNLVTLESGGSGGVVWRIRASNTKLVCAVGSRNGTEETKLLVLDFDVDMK
An asterisk follows results filed as active; ! = repeats disagree.

SMILES | MITF inh | GPR151 activ | TEAD-YAP block | FBW7 act
CCOc1cc(C2NC(=O)NC(C)=C2C(=O)OC)c(Cl)cc1OC (stereo unspecified) | 4 | 1 | -5 | 0
Fc1ccc(-c2cc(NC3CC3)nc(-c3ccccn3)n2)cc1 | -3 | -3 | 90* | -1
Cc1cc(C)n(C(=C(/C(Cl)=C(/Cl)Br)[N+](=O)[O-])n2nc(C)cc2C)n1 | 14 | 0 | 42* | 0
CC(C)N1CCC(=NNC(=O)c2cc(O)c(O)c(O)c2)CC1 | 85* | 0 | 3 | 0
CC1=C(C(=O)N(C)C)C(c2ccc(C(F)(F)F)cc2)NC(=O)N1 (stereo unspecified) | 14 | 3 | 5 | 0
COc1ccc(-n2nc3nc[nH]c(=O)c3n2)cc1 | 6 | -5 | 46* | 0
CN(C)c1ccc(/C=C/CN2CCN(Cc3ccc4c(c3)OCO4)CC2)cc1 | 68* | 0 | -7 | -1
O=C(CSc1nc2[nH]ncc2c(=O)n1-c1ccccc1)Nc1ccc(C(F)(F)F)cc1 | -14 | 0 | 25 | 0
CCc1ccc(OCCNc2cc(N3CCOCC3)ccc2[N+](=O)[O-])cc1 | 18 | 0 | -6 | 0
Clc1ccc(-c2cn3ccccc3n2)cc1 | -3 | -8 | -11 | 0
COc1cc(NC(=O)C2CCN(c3ccc(Nc4ccccc4)nn3)CC2)cc(OC)c1OC | 10 | -1 | -15 | 1
COc1ccc(/C=C2\C=C(c3ccccc3)N(c3ccc(O)cc3)C2=O)cc1 | 11 | 2 | 49* | 0
COCC[n+]1c(C)cc(/C=C2\Sc3ccccc3N2C)cc1C | -7 | 0 | 76* | 0
O=C(/C=C/c1ccc([N+](=O)[O-])cc1)Nc1cccc(C(=O)c2ccc(F)cc2)c1 | 6 | 2 | 38* | 0
CCCOCc1cc(CN2CCN(C)CC2)c(O)c2ncccc12 | 94* | -2 | 7 | -1
Cc1c(C(=O)OCCOc2ccccc2)[nH]c2c1C(=O)CCC2 | -6 | 0 | 43* | 0
CN(Cc1ccccc1)CC(O)COc1ccc(CNC2CCOCC2)cc1 (stereo unspecified) | 13 | 0 | -1 | 0
COc1cccc(OCc2nc3ccc(-c4ccnc(N)n4)cc3[nH]2)c1 | 4 | 0 | 50* | 0
CCOC(=N/C(=N/S(=O)(=O)c1ccc(C)cc1)c1ccccc1)SC | -9 | 1 | 3 | 0
CC[C@H](C)[C@@H]1NC(=O)[C@@H]2C[C@H](NC(=O)Nc3cc(Cl)ccc3C)CN2C1=O | 10 | 1 | 9 | 0
CCN(CC)c1nc(NCc2ccccc2)nc(Nc2ccc(-n3ccnc3)cc2)n1 | 15 | -1 | -3 | 0
COc1ccc(C2=NN3C(C2)c2ccccc2OC3c2ccc(OC)cc2)cc1 (stereo unspecified) | -6 | 0 | -69 | 0
COc1ccc(C(=O)Nc2nc3c(Cl)cccc3s2)c(OC)c1 | -17 | 1 | 78* | 0
CCCCCOc1ccc(OC(=O)c2sc3ncn(Cc4ccccc4F)c(=O)c3c2C)cc1 | 2 | 1 | -2 | 0
CNC(=O)/C(=C\c1ccc([N+](=O)[O-])cc1)NC(=O)c1ccco1 | 9 | 0 | 3 | 0
SMILES | MITF inh | GPR151 activ | TEAD-YAP block | FBW7 act
O=C1c2ccccc2NC(c2ccc(OCc3ccccc3)cc2)N1c1ccc(Br)cc1 (stereo unspecified) | -1 | -1 | -71 | 0
COCCNCCCCOc1cc(C)ccc1C(C)(C)C | 39 | -1 | -4 | 0
COc1cc(C(=O)Nc2ccc(N3CCCC3)c(Cl)c2)cc(OC)c1OC | 25 | -1 | 42* | 0
CN(c1ccccc1)c1ccc(/C=C/[N+](=O)[O-])cc1 | -7 | -1 | 34* | 0
CCOc1ccccc1N1CCN(Cc2cccc(OC)c2O)CC1 | 17 | 0 | 8 | 0
Cc1cnc(Nc2ccc3ncccc3c2)nc1Nc1ccc(N2CCOCC2)cc1 | 4 | 3 | 47* | 0
N#CC(c1nc2ccccc2nc1Cl)S(=O)(=O)c1ccccc1 (stereo unspecified) | -8 | 1 | 0 | 0
N#Cc1cc2c(cc1NC(=O)c1cc([N+](=O)[O-])ccc1N1CCOCC1)OCO2 | 15 | -2 | 36* | 0
CCOC(=O)c1cccc(C(=O)Nc2ccc(Cl)cc2Cl)n1 | 11 | 0 | -6 | 0
CCCCNc1ncnc2sc(C)cc12 | 1 | 0 | 37* | 0
O=C(N/N=C/c1cccc(O)c1)C1C2CCCCC21 (stereo unspecified) | -4 | -1 | 60* | 0
COc1ccc(C2C(C(C)=O)=C(O)C(=O)N2CCO)c(OC)c1 (stereo unspecified) | -7 | 0 | -2 | 0
CCOc1cc(/C=C(/C#N)C(=O)Nc2ccc(O)cc2)ccc1OC | 8 | 0 | 44* | 0
Cc1c(NC(=O)c2cc(-c3cccc(Br)c3)nc3ccccc23)c(=O)n(-c2ccccc2)n1C | 1 | 0 | 10 | 1
CC(C)c1nc2ccc(-c3cnn(-c4cccc(CN5CCOCC5)c4)c3)cc2c(=O)[nH]1 | -8 | 1 | 14 | 0
CCOc1ccc(-c2nc(CSCC(=O)NCCN3CCCC3)c(C)o2)cc1 | -4 | 1 | 34* | 0
O=C(Nc1ccc(-c2cn[nH]c2)cc1)OCc1ccccc1 | 0 | -1 | -14 | 0
Cc1cccc(C)c1N(CC(=O)Nc1ccc2c(c1)OCO2)S(C)(=O)=O | 11 | -1 | -8 | 0
O=C(Nc1ccc(Oc2cccnc2)cc1)C1CCN(Cc2cc(Cl)ccc2O)CC1 | 17 | -1 | 44* | 0
O=C(NC1CC1)c1ccc2cncc(-c3ccsc3)c2n1 | 11 | -2 | 71* | 0
CCOC(=O)N1CCN(S(=O)(=O)c2ccc(C(=O)Nc3ccc(F)cc3)cc2)CC1 | 4 | 0 | 41* | 0
Cc1[nH]ccc2c1[nH]c1cc(=O)ccc12 | 27 | -1 | 37*! | 0
CC(C)[C@@H](CO)Nc1ccc2ncc(-c3cccc(N(C)C)c3)n2n1 | 11 | 0 | 4 | 0
OCCCCNCc1c(F)cccc1Cl | -9 | -1 | 4 | 0
O=C(Nc1ccc([N+](=O)[O-])cn1)c1cc(F)c(F)c(F)c1F | 1 | 2 | -3 | 0
SMILES | MITF inh | GPR151 activ | TEAD-YAP block | FBW7 act
Cc1cc(/C=C(\C#N)C(=O)N2CCOCC2)c(C)n1-c1ccccc1 | 2 | -3 | 71* | 0
O=C1CCCN1CCCNc1nccc(Nc2ccc(Oc3ccccc3)cc2)n1 | -7 | 0 | 39* | 0
CCN1CCN(CC(=O)c2cc(C)n(-c3cccc(C(F)(F)F)c3)c2C)CC1 | 63* | -1 | 0 | 0
COc1ccc(Br)cc1/C=C1\SC(N2CCOCC2)=NC1=O | 7 | -2 | 6 | -1
O=C(Cn1nnc(-c2ccc(S(=O)(=O)N3CCCC3)cc2)n1)NCC1CCCO1 (stereo unspecified) | 0 | 2 | 2 | 0
CC(=O)Nc1ccc(Nc2nc(NC3CCC(O)CC3)nc3c2ncn3C(C)C)cc1 (stereo unspecified) | -3 | -3 | 6 | 0
c1cncc(CNc2nc(Nc3ccc(N4CCOCC4)cc3)nc3c2ncn3C2CCCCC2)c1 | 14 | -1 | -3 | 0

Source: PubChem (The Scripps Research Institute Molecular Screening Center)
